Reference: PubChem BioAssay (EPA / NIEHS)
Several values for one entry are separate records, joined by “and”; a condition that tells them apart may be missing. Equal values may be shown once. A structure can be active in one record and inactive in another. Activity calls are given as the source filed them. Rule for the calls: active = hit-call score of the fitted dose curve at least 0.9, where 1 is the maximum; inactive = score below 0.9.

Read-out: Macrophage colony-stimulating factor (MCSF), CSF1 (gene 1435)
Assay: BSK_LPS_MCSF: BioMAP Diversity Plus: LPS Assay for Macrophage colony-stimulating factor (MCSF) Biomarker Activity (AID 2283083)
Settings: primary human HUVEC with PBMC; actives raise or lower the signal
Experimental: BSK_LPS is a cell-based, multiplexed-readout assay that uses umbilical vein endothelium and peripheral blood mononuclear cells, a human vascular primary cell co-culture, with measurements taken at 24 hours after chemical dosing in a 96-well plate.BSK_LPS_MCSF is an assay component measured in the BSK_LPS assay. It measures M-CSF antibody related to regulation of gene expression using ELISA technology.Data from the assay component BSK_LPS_MCSF was analyzed into 1 assay endpoint. This assay endpoint, BSK_LPS_MCSF, was analyzed with bidirectional fitting relative to DMSO as the negative control and baseline of activity. Using a type of binding reporter, gain or loss-of-signal activity can be used to understand changes in the signaling as they relate to the gene CSF1. Furthermore, this assay endpoint can be referred to as a primary readout, because this assay has produced multiple assay endpoints where this one serves a signaling function. To generalize the intended target to other relatable targets, this assay endpoint is annotated to the cytokine intended target family, where the subfamily is colony stimulating factor.
The levels of cell surface (or secreted, indicated by the prefix "s") biomarker endpoints were measured by ELISA. Overt cytotoxicity to cells in confluent adherent cultures (all systems other than the BT system) was assessed by measuring total protein levels using sulforhodamine B (SRB) staining in parallel cultures at the time of biomarker measurements, indicated as SRB endpoints. For proliferation assays for adherent cell types, individual cell types are cultured at sub-confluence and relative cell numbers quantified by SRB staining at time points optimized for each system (48 h: 3C and CASM3C systems; 72 h: BT and HDF3CGF systems; 96 h: SAg system). SRB was performed by staining cells with 0.1% SRB after fixation with 10% TCA and reading wells at 560 nm.Viability and proliferation of PBMC (T cells) was quantified by Alamar Blue reduction for the SAg and BT systems. For PBMC viability (referred to as PBMC Cytotoxicity within the assay endpoint names), cells were plated (75,000/well in a 96-well plate) and then chemical samples added for 1 h before addition of activators, SEB and TSST-1 (20 ng/mL final concentration each). Cells were incubated for 90 h. Then, Alamar Blue (20 uL/well) (Invitrogen, Cat DAL1100) was added for 6 h, and the plates were read with a fluorescence microplate reader at 546/580 nm (excitation/emission). For PBMC proliferation, cells were plated and activated as above but incubated for only 16 h prior to addition of Alamar Blue. Plates were read after 6 h.

outcome, inactive:
COC(=O)CC(=O)OC
CC(O)CN(CCN(CC(C)O)CC(C)O)CC(C)O (stereo not given)
CC(C)CCCCCCOC(=O)c1ccc(C(=O)OCCCCCCC(C)C)c(C(=O)OCCCCCCC(C)C)c1
CCCC(=O)OCC
CCOCCO
C1=CCCC=CCCC=CCC1
CC(C)=CCC/C(C)=C\CO
CC(C)=CCCC(C)CCO (stereo not given)
CCOC(=O)CC(CC(=O)OCC)(OC(C)=O)C(=O)OCC
COCCOCCOCCOC
CC[C@H]1OC(=O)[C@H](C)[C@@H](O[C@H]2C[C@@](C)(OC)[C@@H](O)[C@H](C)O2)[C@H](C)[C@@H](O[C@@H]2O[C@H](C)C[C@H](N(C)C)[C@H]2O)[C@](C)(O)C[C@@H](C)C(=O)[C@H](C)[C@@H](O)[C@]1(C)O
CC1=CC(=O)CC(C)(C)C1
C1N2CN3CN1CN(C2)C3
CC1(C)C(=O)N(Br)C(=O)N1Br
NC(=O)NO
CC(C)(O)c1coc(S(=O)(=O)NC(=O)Nc2c3c(cc4c2CCC4)CCC3)c1
C[C@](N)(Cc1ccc(O)c(O)c1)C(=O)O
O=C1CCC(N2C(=O)c3ccccc3C2=O)C(=O)N1 (stereo not given)
CCCCC(CC)COC(=O)CCCCCCCCC(=O)OCC(CC)CCCC (stereo not given)
Cn1c(=O)c2c(ncn2C)n(C)c1=O
CC(C)CCCCCCCOC(=O)CCCCC(=O)OCCCCCCCC(C)C
COc1cccc(-c2ccc(/C=C\CN3CCCCCC3)cc2Cl)c1
C=CCCCCCCCCC(=O)O
CCCCCCCCO
COc1ccc(/C=C/S(=O)(=O)NC(=O)c2ccc(C)cc2Cl)cc1
O=C(OC[C@H]1O[C@@H](OC(=O)c2cc(O)c(O)c(OC(=O)c3cc(O)c(O)c(O)c3)c2)[C@H](OC(=O)c2cc(O)c(O)c(OC(=O)c3cc(O)c(O)c(O)c3)c2)[C@@H](OC(=O)c2cc(O)c(O)c(OC(=O)c3cc(O)c(O)c(O)c3)c2)[C@@H]1OC(=O)c1cc(O)c(O)c(OC(=O)c2cc(O)c(O)c(O)c2)c1)c1cc(O)c(O)c(OC(=O)c2cc(O)c(O)c(O)c2)c1
Cc1ccc(S(=O)(=O)O)cc1C
Cc1ccc(O)cc1
Cn1cnc([N+](=O)[O-])c1Sc1ncnc2nc[nH]c12
CCN(C(=O)c1cc(C)cc(OC[C@H](C)Nc2ccncc2)c1)C(C)C
O=C(O)c1cccc(Oc2ccccc2)c1
Cc1ccc(N)cc1O
O=C(O)c1cccc(N(Cc2cccnc2)c2ccc(OC(F)F)c(OC(F)F)c2)c1

AC50, active:
O=C(CCCCCCCCc1cccnc1)N1CCC(C=C(c2ccccc2)c2ccccc2)CC1 11.4 µM
CC[C@H](C)C(=O)O[C@H]1C[C@@H](C)C=C2C=C[C@H](C)[C@H](CC[C@@H]3C[C@@H](O)CC(=O)O3)[C@H]21 34 µM
CNS(=O)(=O)c1cc(C(=O)N2CCC(CCN3C4CCC3CC(n3c(C)nc5ccccc53)C4)(c3cccc(F)c3)CC2)c(Cl)cc1F (stereo not given) 18.3 µM
CCOC(=O)c1ccc(C2CCC(NC[C@H](O)COc3ccc(O)c(NS(C)(=O)=O)c3)CC2)cc1 (stereo not given in full) 18.7 µM
Cn1cnc([N+](=O)[O-])c1Sc1ncnc2nc[nH]c12 20.3 µM and 5.64 µM
CCCCCCCCCCCCCCCO 31 µM
O=c1n(CC2CO2)c(=O)n(CC2CO2)c(=O)n1CC1CO1 (stereo not given) 20 µM
